PI5P4Ka inh: blocks human PI5P4K alpha kinase activity; P48426; PI5P4Kalpha enzyme, ADP-Glo luminescence, 60 min; hits give low values; max response, %; hit rate 1.2% among 330,000; AID 652105; active = max response of -50% or lower; inconclusive = between -30% and -50%; inactive = -30% or higher; also: value at the top dose of about 77 µM
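Enzyme plus substrate dispensed, test compounds pinned in, then ATP (5 microM final) added. After 60 min at RT, ADP-Glo reagent 1 for 45 min and reagent 2 for 30 min preceded luminescence imaging.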
VDR inhibitor: blocks the human vitamin D receptor; VDR-SRC2-3 peptide fluorescence polarization, 2 h; Potency, µM, usual class: inhibitors; P11473; hit rate 0.93% among 400,000
Target sequence (P11473 whole entry, looked up): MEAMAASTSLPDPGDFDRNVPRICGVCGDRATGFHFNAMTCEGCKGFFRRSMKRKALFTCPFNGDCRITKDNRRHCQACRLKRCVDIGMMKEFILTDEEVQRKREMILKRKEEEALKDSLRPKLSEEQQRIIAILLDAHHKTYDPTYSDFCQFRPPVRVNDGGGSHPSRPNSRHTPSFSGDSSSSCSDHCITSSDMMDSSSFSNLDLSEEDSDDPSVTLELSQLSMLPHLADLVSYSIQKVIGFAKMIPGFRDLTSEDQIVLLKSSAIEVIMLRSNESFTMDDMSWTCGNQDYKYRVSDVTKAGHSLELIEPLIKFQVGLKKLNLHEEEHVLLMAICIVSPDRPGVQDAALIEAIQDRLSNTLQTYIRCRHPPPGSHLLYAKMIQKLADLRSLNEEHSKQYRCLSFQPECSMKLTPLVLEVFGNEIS
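The screen uses fluorescence polarization to detect compounds that interfere with recruitment of the SRC2-3 coactivator peptide to VDR; plates are read after 2 h at room temperature.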
GCN5L2 inh: blocks human GCN5L2 histone acetyltransferase. hit rate 0.21% among 390,000. GCN5L2 HAT assay, ThioGlo1 CoA-SH fluorescence. Potency, µM (series often up to 58.9 µM), most hits filed as inhibitors. AID 504327
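GCN5L2 (20 nM) in 50mM HEPES pH 7.5, 0.1mM EDTA, 0.01% Tween-20 preincubated 15 min with compounds at room temperature. Reaction started with H3(1-25) 75uM, acetyl-CoA 70uM, ThioGlo1 50uM; CoA-thiol fluorescence (Ex340/Em540) read at 0 and 20 min.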
Rango release inh: inhibitors of RanGTP-induced Rango-importin beta complex dissociation | O95149+P62826 | Biochemical FRET Rango-importin beta, RanGTP-induced dissociation | Potency, µM (doses to about 46.1 µM) | hit rate 0.071% among 340,000 | AID 540253; calls by dose curve; also: nearly all actives have a fitted effect of over 45% in size
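Rango FRET biosensor (snurportin-1 IBB flanked by N-terminal EYFP and C-terminal CFP10) at 0.1 uM, with 0.25 uM importin beta in PBS, 1mM DTT, 0.02% Tween-20, 0.1% BSA. 0.6 uM Ran, 2mM GTP and 0.2 uM RCC1 were then added for 45 min at room temperature. Inhibition read as loss of FRET rise.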
Rango complex inh: Rango-importin beta binding inhibition | Q14974 | Rango CFP/YFP FRET sensor + importin beta, 45 min | Potency, µM (doses to about 92.2 µM) | hit rate 0.031% among 340,000 | AID 540263; calls by dose curve; also: nearly all actives have a fitted effect of over 15% in size
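Inhibition scored from the CFP 486 nm/YFP 530 nm FRET ratio 45 min after adding 0.125 microM importin beta to 50 nM Rango biosensor preincubated 5 min with compound (room temperature, PBS with DTT, Tween-20, BSA). No-importin wells as positive control.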
PLK1 PBD block: inhibitors of human PLK1 polo-box domain binding. P53350. Plk1 PBD binding of FITC phosphopeptide, fluorescence polarization. Potency, µM, actives largely listed as inhibitors. hit rate 2.8% among 360,000. AID 720504; also: series mostly up to about 57 µM; nearly all actives have a fitted effect of over 65% in size
Numbers stand for hits; . = inactive; ? = inconclusive; / = no result shown. Rows were chosen to be rich in hits. Some 3.6% of all compounds tested hit in one or more screens of this group. Unless noted, calls follow the shape of the dose curve; as a rule, active = well fitted curve in the direction sought with a large enough effect; inconclusive = small, poorly fitted or top-dose-only effect, or another doubt; inactive = no such curve, though single readings can be large; an effect the other way counts as inactive or inconclusive.

SMILES | PI5P4Ka inh | VDR inhibitor | GCN5L2 inh | Rango release inh | Rango complex inh | PLK1 PBD block
CCN(Cc1ccccc1)C(=O)c1cc(-c2ccccc2)n[nH]1 | / | . | . | / | / | /
N#CCCn1c(=O)c(CCc2ccccc2)nc2cnc(Nc3ccccc3)nc21 | / | . | . | / | / | /
CCOC(=O)c1c(-c2ccc(F)cc2)csc1NC(=O)C1CCCO1 (stereo unspecified) | ? | ? | . | . | . | 27µM
COc1cc(NC(=O)c2cc(-c3ccccc3)on2)cc(OC)c1OC | . | . | . | . | . | .
O=c1cc(C(F)(F)F)nc(SCc2cccc3ccccc23)[nH]1 | . | . | . | ? | ? | 30µM
CCN(C(=O)Cn1nc(Cc2ccncc2)c2ccccc2c1=O)c1cccc(Cl)c1 | / | . | . | / | / | /
CCNc1cccc2c1C(=O)N(C)C2=O | / | . | . | ? | ? | 23.8µM
O=S(=O)(O)c1cccc2c(N=Nc3ccc(O)c4ncccc34)cccc12 | -80.6 | . | ? | . | ? | 21.2µM
CC(/C=C/C(=O)c1ccc(C)cc1)=C\c1ccccc1 | . | . | . | . | . | .
Cc1cccc(OCCn2c(-c3ccc(Cl)cc3)nc3ccccc3c2=O)c1C | / | . | . | / | / | /
COc1cccc(Nc2ccc3cc(S(=O)(=O)N4CCC(C)CC4)ccc3n2)c1 | / | . | . | / | / | /
O=[N+]([O-])c1cccc(S(=O)(=O)Nc2nc3ccccc3nc2Nc2cccc(S(=O)(=O)N3CCCCC3)c2)c1 | ? | . | ? | . | . | 23.8µM
CC1=C(c2ccc(C)cc2)S(=O)(=O)N(Cc2ccc(C(=O)Nc3ccc(C)c(F)c3)cc2)C1=O | / | . | . | / | / | /
O=C(CSc1nc(-c2cccs2)nc2cc(=O)[nH]n12)Nc1ccccc1Cl | / | . | . | / | / | /
COc1ccc(S(=O)(=O)Nc2c(F)cccc2F)cc1 | . | ? | ? | . | ? | 30µM
O=c1[nH]c(=S)[nH]c2sccc12 | ? | . | . | . | . | 15µM
C/C(=N\NC(=O)c1cccc(N/N=C(\C)c2ccco2)c1)c1ccco1 | -86 | . | . | . | . | .
CCCC(=O)NC(c1ccc(N(C)C)cc1)c1ccc2cccnc2c1O (stereo unspecified) | . | . | . | . | . | 26.7µM
Cn1c(/C(C#N)=C(\O)c2ccc([N+](=O)[O-])cc2)nc2ccccc21 | ? | ? | . | . | . | 23.8µM
COc1ccc(Cc2nc3ccc(C(=O)NCCc4ccc(Cl)cc4)cc3o2)cc1 | / | . | . | / | / | /
Cc1nn(C)c(C)c1NC(=O)c1ccc(Cl)cc1 | . | . | . | . | . | 30µM
Cc1ccc(O)c(C(=O)c2cnn(-c3ccccc3)c2)c1 | ? | ? | . | . | . | 3.4µM
Cc1cccc(-n2c(=S)[nH]c3c(oc4ccccc43)c2=O)c1 | . | . | . | . | . | .
COc1ccc(N2CCN(C(=O)c3cc4c(=O)n(Cc5cccs5)ccc4nc3C)CC2)cc1 | / | . | . | / | / | /
O=C(O)CCN1C(=O)/C(=C2\C(=O)N(Cc3ccc(F)cc3)c3ccccc32)SC1=S | . | ? | ? | . | . | 18.9µM
SMILES | PI5P4Ka inh | VDR inhibitor | GCN5L2 inh | Rango release inh | Rango complex inh | PLK1 PBD block
N/C(=C\C(=O)c1cc(Cl)ccc1O)C(Cl)(Cl)Cl | . | ? | . | . | . | 6.7µM
COc1ccc(CCNC(=O)CSc2ccc3nnc(CCNC(=O)c4ccc(C)cc4)n3n2)cc1OC | . | . | / | 6.51µM | ? | .
C=CCSc1nnc(-c2sc(-c3ccccc3)nc2C)n1C | . | . | . | . | . | .
COc1ccc(N=C2C(=O)N3c4c(cccc42)C(C)=CC3(C)C)cc1 | . | 50µM | . | . | . | .
COc1ccc(Sc2ccc(/C=C3\C(=O)NN(c4ccccc4)C3=O)o2)cc1 | ? | ? | . | ? | ? | 6µM
COc1ccc2c(c1)c1c(c(=O)n(CCc3ccccc3)c(=O)n1Cc1ccc(Cl)cc1)n2C | / | . | . | / | / | /
Cc1cc(C)c2oc(-c3ccc(C)c(NC(=O)/C=C/c4ccco4)c3)nc2c1 | / | ? | . | / | / | /
COc1ccc(N(C)C(=O)Nc2ccc3nsnc3c2)cc1 | . | . | . | ? | ? | .
CN1CCN(c2ncc3nc(CCc4ccccc4)c(=O)n(C4CC4)c3n2)CC1 | / | ? | . | / | / | /
CN(C)C(CNC(=O)C1CCN(S(=O)(=O)c2ccccc2)CC1)c1ccccc1 (stereo unspecified) | . | . | . | . | . | 34µM
Cc1c2c(=O)n(-c3nc4ccccc4s3)nc-2cc(O)n1Cc1ccccc1 | -78 | . | ? | . | . | .
CCCCCCCCNCCS(=O)(=O)NN1CCOCC1 | -69 | . | . | . | . | 7.5µM
O=C(N/N=C\c1c(O)ccc2ccccc12)c1ccc(O)cc1 | ? | . | . | ? | ? | ?
O=C(O)/C=C/C(=O)Nc1ccc2c(c1)C(=O)c1ccccc1C2=O | -65 | . | . | . | . | .
CCOC(=O)c1c(N2C(=O)C=CC2=O)sc(C)c1C | / | . | ? | . | . | 5.3µM
CCOc1ccc(CCNC(=O)c2cn(CC)c3ccc(S(=O)(=O)N4CCc5ccccc5C4)cc3c2=O)cc1OCC | / | . | . | / | / | /
CCOc1c(Br)cc(/C=C2\N=C(C)OC2=O)cc1Br | . | . | . | . | . | .
COc1cc(C(=O)O[C@H]2C/C(C)=C/CC/C(C)=C/[C@@H](O)C2C(C)C)ccc1O (stereo partly specified) | / | . | . | / | / | /
C/C(=N\NC(=O)c1ccc(Cn2cc([N+](=O)[O-])cn2)o1)c1cccc(NC(=O)c2cccnc2)c1 | . | . | . | . | . | .
CCOc1ccc(N=Cc2ccc(N(C)C)cc2)c(O)c1 | -54.0 | / | / | / | / | ?
CCOc1ccc(C2C(C(=O)Nc3ccccc3C)=C(C)Nc3nnnn32)cc1 (stereo unspecified) | / | . | . | / | / | /
CC(C)CSc1n[nH]c(=S)s1 | -52 | . | ? | . | . | 7.5µM
Cn1cc(C(=O)[C@@H]2CCc3[nH]cnc3C2)c2ccccc21 | / | . | . | / | / | /
Cc1ccc(NC(=S)Nc2ccc3[nH]c(=O)[nH]c3c2)cc1 | . | ? | . | . | ? | 19µM
COc1ccc(CN(Cc2ccccc2)C(=O)c2ccno2)cc1COc1ccc(NC(C)=O)cc1 | / | . | / | / | / | /
